Assay in all cases: NCI-60 one-dose screen, 48 h (100 = growth as untreated, 0 = no growth, -100 = all killed)
Holding throughout (conditions): 10 µM unless noted

In assay [1] the test system is SR leukemia.
The test system of assay [2] is RPMI-8226 leukemia.
Assay [3] has as its system OVCAR-8 ovarian.
Assay [4] has as its system OVCAR-5 ovarian.
Assay [5] deals with OVCAR-4 ovarian.
For assay [6], the system named is SK-OV-3 ovarian.
Assay [7] has as its system IGROV1 ovarian.
The test system of assay [8] is OVCAR-3 ovarian.
Assay [9] has as its system HS 578T breast.
Assay [10] relates to NCI/ADR-RES ovarian.
The test system of assay [11] is T-47D breast.
Assay [12] has as its system BT-549 breast.
The test system of assay [13] is MDA-MB-435 melanoma.
Assay [14] has as its system SW-620 colon.
Assay [15] has as its system MCF7 breast.
Assay [16] has as its system HCT-116 colon.
The subject of assay [17] is HCC-2998 colon.
Assay [18] deals with KM12 colon.

The structures appear in SMILES notation. Compounds without any hit were thinned out: in the full panel of roughly 83,000, 20% have a hit.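 Treatment: one concentration, 48 hours, 96-well format. Scoring: percent growth, with anything below 10 considered active.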 Unmarked numbers belong to inactive results. Calls of active or inactive are those of the source.

`COc1cc(/C=N\NC(=O)CN2CCN(c3cc4c(cc3F)c(=O)c(C(=O)N/N=C/c3ccc(O)c(OC)c3)cn4C3CC3)CC2)ccc1O`: the growth in assay [1] is 33.9%; in assay [2], 31.2%; in assay [3], 61.7%; in assay [4] it was 98.2%; in assay [5], 47.8%; in assay [6], 106%. The growth in assay [7] is 63.7%; in assay [8], 14.4%; in assay [9], 63.5%; in assay [10], 99.9%; in assay [11], -1.62% (active); in [12], 56%. Further, the growth in [13] is 55%; in assay [14], 57.2%; in [15] it was 12.5%; in [16] it was 53.6%; in assay [17], 7.72% (active); in [18] it was 20.5%.

Regarding `Clc1cccc(Nc2nc(Nc3cnc4ccccc4c3)c3[nH]cnc3n2)c1`, the growth in assay [1] is 80.8%; in assay [2], 78.3%; in [3], 75.6%; in [4], 89.3%; in assay [5], 93.9%; in assay [6], 71.2%. Further, the growth in assay [7] is 62.3%; in assay [8], 73.6%; in assay [9], 65.6%; in assay [10] it was 87.2%; in [11], 53.7%; in [12], 73.7%. The growth in assay [13] was 84.4%; in [14], 98.1%; in [15], 64.9%; in assay [16], 76.4%; in assay [17] it was 100%; in [18], 92.8%.

Regarding `c1c2c(cc3c1OCO3)Cc1cc3c(cc1Cc1cc4c(cc1C2)OCO4)OCO3`, the growth in [1] was 91.9%; in assay [2], 111%; in [3], 101%; in [4], 102%; in assay [5], 98.3%; in assay [6], 101%. Also, the growth in [7] was 104%; in assay [8] it was 123%; in assay [9] it was 104%; in [10] it was 113%; in assay [11], 108%; in assay [12] it was 113%. Moreover, the growth in [13] is 105%; in [14], 109%; in assay [15] it was 90.8%; in [16], 115%; in assay [17] it was 112%; in assay [18], 126%.

Regarding `O=c1ccc2cc3ccccc3cc2[nH]1`, the growth in assay [1] is 82.1%; in assay [2], 87.4%; in [3], 105%; in [4], 82%; in assay [5], 95.1%; in assay [6], 102%. Moreover, the growth in assay [7] was 98.2%; in [8] it was 87.4%; in assay [9], 50.9%; in assay [10], 93%; in assay [11], 96.9%; in [12] it was 108%. For the same compound, the growth in [13] is 92.3%; in [14] it was 97.4%; in assay [15], 96.6%; in assay [16], 99.2%; in assay [17] it was 83.3%; in [18] it was 101%.

For `COc1ccc(-n2cc(-c3ccccc3)c3c(SCC(=O)N/N=C/c4ccc([N+](=O)[O-])cc4)ncnc32)cc1`, the growth was 108% in [1]; 108% in assay [2]; 103% in assay [3]; 99.2% in assay [4]; 102% in [5]; 109% in assay [6]. The growth is 108% in assay [7]; 105% in [8]; 105% in [9]; 91.3% in assay [10]; 98.7% in assay [11]; 97.8% in [12]. The growth in [13] is 109%; in assay [14], 103%; in assay [15], 92.5%; in assay [16], 105%; in assay [17], 97.7%; in assay [18] it was 101%.

In the case of `COc1ccc(-c2csc(NC(=O)CN3CCN(c4cc5c(cc4F)c(=O)c(C(=O)O)cn5C4CC4)CC3)n2)cc1`, the growth in assay [1] is 16.7%; in [2], -9.43% (active); in assay [3] it was 9.73% (active); in assay [4], 37.4%; in assay [5], 40.8%; in assay [6], -4.37% (active). Further, the growth was 38.5% in assay [7]; 12.7% in assay [8]; 16.5% in assay [9]; 60.7% in assay [10]; 16.6% in assay [11]; 9.62% (active) in [12]. Further, the growth in assay [13] was 14.4%; in assay [14], 16%; in assay [15], 12.8%; in assay [16], 9.62% (active); in assay [17], 36.4%; in assay [18] it was 15.3%.

Consider `CSc1nc2sc3c(c2c(=O)n1-c1ccc(C(C)C)cc1)CCC(=O)C3`, for which the growth in [1] is -11.7% (active); in assay [2] it was -29.9% (active); in assay [3], 4.63% (active); in assay [4], 6.13% (active); in [5] it was 14.5%; in [6], 35.6%. Moreover, the growth in assay [7] is -6.1% (active); in [8], -27.4% (active); in assay [9], 2.67% (active); in [10], -11.1% (active); in assay [11], -48.3% (active); in [12], 3.97% (active). The growth is -6.88% (active) in assay [13]; -30.3% (active) in assay [14]; 16% in assay [15]; 2.14% (active) in assay [16]; 16.5% in assay [17]; -42% (active) in assay [18].

For `Cc1cc(N/N=C/c2nc(-c3ccc(Cl)cc3)oc2C)c2cc(Cl)ccc2n1`, the growth was -6.42% (active) in assay [1]; -35.5% (active) in [2]; 10.4% in assay [3]; 87.2% in assay [4]; -84.5% (active) in assay [5]; 100% in assay [6]. Also, the growth in assay [7] was 66.3%; in [8], -34.3% (active); in [9] it was 73.1%; in assay [10], 18%; in assay [11], 77%; in assay [12], 91.2%. Further, the growth in [13] is -29.7% (active); in [14] it was -69.3% (active); in assay [15], -86.2% (active); in assay [16], -47.1% (active); in assay [17], 103%; in [18], 53.6%.
